In assay [1] the target is Serine/threonine-protein kinase PAK 6 (Homo sapiens) (UniProt Q9NQU5). The following applies: at 1 µM.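 Further: values are mean percent inhibition of PAK6 kinase.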
The subject of assay [2] is Tyrosine-protein kinase ABL1 (Homo sapiens), P00519 [E255K]. The following applies: at 0.1 µM.
Assay [3] shares this test system. Conditions: at 1 µM.
The test system of assay [4] is Tyrosine-protein kinase ABL1 (Homo sapiens), P00519 [H396P]. Conditions: at 0.1 µM.
For assay [5] the test system is unchanged. The following applies: at 1 µM.
The test system of assay [6] is Tyrosine-protein kinase ABL1 (Homo sapiens), P00519 [M351T]. The following applies: at 0.1 µM.
Assay [7] shares this test system. The following applies: at 1 µM.
For assay [8], the system named is Tyrosine-protein kinase ABL1 (Homo sapiens), P00519 [Q252H]. Conditions: at 0.1 µM.
The test system is the same in assay [9]. Conditions: at 1 µM.
Assay [10] deals with Tyrosine-protein kinase ABL1 (Homo sapiens), P00519 [T315I]. Conditions: at 0.1 µM.
Assay [11] shares this test system. Conditions: at 1 µM.
Assay [12] concerns Tyrosine-protein kinase ABL1 (Homo sapiens), P00519 [Y253F]. The following applies: at 0.1 µM.
For assay [13] the test system is unchanged. The following applies: at 1 µM.
Assay [14] has as its target Tyrosine-protein kinase ABL1 (Homo sapiens) (UniProt P00519). The following applies: at 0.1 µM.
Assay [15] shares this target. The following applies: at 1 µM.
The target of assay [16] is ALK tyrosine kinase receptor (Homo sapiens) (UniProt Q9UM73). Conditions: at 0.1 µM.
Assay [17] has the same target. Conditions: at 1 µM.
For assay [18], the target named is Tyrosine-protein kinase ABL2 (Homo sapiens) (UniProt P42684). The following applies: at 0.1 µM.
Assay [19] shares this target. The following applies: at 1 µM.
Assay [20] has as its target Tyrosine-protein kinase receptor UFO (Homo sapiens) (UniProt P30530). Conditions: at 0.1 µM.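 Further: values are mean percent inhibition of AXL from the GSK PKIS screen.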

Each structure is given as a SMILES string.

ALK tyrosine kinase receptor (Homo sapiens), sequence (Q9UM73 19-1620 limits assumed): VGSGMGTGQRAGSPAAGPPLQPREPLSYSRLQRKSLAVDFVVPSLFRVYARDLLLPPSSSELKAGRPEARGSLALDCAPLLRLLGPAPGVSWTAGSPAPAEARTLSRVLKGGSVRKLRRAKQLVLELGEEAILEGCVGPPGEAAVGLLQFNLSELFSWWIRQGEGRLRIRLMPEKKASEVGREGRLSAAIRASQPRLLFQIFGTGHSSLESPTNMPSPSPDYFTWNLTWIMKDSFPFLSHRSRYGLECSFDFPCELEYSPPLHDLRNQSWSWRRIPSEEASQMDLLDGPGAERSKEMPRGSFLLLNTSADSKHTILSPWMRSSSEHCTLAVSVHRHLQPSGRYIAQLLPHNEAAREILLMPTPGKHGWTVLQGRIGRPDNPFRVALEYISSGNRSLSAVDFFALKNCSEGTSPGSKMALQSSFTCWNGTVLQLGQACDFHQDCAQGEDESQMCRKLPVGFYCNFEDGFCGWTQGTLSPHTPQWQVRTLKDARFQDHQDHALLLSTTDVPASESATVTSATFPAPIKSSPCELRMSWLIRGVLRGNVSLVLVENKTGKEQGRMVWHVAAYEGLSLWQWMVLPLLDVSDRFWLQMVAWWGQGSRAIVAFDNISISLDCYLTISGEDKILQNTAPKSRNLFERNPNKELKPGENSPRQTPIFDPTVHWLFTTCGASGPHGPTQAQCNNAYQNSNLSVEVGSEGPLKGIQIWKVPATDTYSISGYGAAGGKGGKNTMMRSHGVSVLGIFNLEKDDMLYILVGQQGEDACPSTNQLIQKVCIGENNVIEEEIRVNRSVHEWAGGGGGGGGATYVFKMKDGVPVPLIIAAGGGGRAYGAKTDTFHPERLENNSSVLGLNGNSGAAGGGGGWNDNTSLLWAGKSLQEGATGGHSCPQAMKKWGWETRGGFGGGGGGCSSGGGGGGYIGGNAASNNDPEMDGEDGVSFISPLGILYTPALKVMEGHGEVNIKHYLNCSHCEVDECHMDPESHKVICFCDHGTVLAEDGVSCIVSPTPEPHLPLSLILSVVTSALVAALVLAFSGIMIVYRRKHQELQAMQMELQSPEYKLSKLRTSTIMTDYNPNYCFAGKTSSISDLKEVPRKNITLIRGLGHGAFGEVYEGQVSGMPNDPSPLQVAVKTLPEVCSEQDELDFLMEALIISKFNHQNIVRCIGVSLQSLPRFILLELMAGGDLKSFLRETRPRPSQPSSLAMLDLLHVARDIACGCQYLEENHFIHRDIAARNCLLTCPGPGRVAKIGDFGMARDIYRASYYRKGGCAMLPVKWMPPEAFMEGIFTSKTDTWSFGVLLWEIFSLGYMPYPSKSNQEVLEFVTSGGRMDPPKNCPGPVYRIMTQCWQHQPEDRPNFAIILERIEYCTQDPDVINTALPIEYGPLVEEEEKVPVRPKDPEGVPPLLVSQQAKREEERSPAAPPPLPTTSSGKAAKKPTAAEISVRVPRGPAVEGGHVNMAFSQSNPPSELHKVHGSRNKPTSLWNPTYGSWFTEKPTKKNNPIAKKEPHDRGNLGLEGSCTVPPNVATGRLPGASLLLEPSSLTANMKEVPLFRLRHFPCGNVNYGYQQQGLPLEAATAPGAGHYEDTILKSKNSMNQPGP
Tyrosine-protein kinase ABL2 (Homo sapiens), sequence (P42684 whole entry): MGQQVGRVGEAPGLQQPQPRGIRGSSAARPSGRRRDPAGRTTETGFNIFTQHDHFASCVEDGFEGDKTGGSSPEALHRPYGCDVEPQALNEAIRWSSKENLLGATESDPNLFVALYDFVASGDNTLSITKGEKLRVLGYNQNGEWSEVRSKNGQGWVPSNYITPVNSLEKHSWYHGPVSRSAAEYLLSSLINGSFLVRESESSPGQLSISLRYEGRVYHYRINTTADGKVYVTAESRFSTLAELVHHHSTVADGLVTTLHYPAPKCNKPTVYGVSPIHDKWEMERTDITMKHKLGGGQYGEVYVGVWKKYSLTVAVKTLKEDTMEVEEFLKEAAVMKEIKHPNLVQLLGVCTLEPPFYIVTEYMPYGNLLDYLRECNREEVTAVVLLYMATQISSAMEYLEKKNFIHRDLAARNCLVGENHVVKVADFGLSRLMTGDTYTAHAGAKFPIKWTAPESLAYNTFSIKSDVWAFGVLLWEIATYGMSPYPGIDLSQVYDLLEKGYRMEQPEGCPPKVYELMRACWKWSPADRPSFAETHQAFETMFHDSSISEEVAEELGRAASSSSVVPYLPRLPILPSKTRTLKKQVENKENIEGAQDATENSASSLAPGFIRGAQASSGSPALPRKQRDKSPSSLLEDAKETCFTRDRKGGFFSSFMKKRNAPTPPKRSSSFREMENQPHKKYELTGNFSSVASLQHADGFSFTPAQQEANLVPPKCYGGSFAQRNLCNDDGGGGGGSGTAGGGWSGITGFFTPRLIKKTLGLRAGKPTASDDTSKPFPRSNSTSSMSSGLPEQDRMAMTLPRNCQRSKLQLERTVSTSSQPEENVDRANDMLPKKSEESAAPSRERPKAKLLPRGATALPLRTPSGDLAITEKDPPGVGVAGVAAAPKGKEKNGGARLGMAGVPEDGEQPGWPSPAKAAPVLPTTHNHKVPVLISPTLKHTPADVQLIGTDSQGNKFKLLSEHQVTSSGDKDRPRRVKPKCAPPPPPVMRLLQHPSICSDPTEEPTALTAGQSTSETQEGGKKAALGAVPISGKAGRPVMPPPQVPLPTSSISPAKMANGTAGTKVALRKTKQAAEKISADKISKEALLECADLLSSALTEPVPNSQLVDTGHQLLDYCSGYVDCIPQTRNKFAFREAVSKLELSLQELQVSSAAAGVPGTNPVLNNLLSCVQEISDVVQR
Serine/threonine-protein kinase PAK 6 (Homo sapiens), sequence (Q9NQU5 whole entry, looked up): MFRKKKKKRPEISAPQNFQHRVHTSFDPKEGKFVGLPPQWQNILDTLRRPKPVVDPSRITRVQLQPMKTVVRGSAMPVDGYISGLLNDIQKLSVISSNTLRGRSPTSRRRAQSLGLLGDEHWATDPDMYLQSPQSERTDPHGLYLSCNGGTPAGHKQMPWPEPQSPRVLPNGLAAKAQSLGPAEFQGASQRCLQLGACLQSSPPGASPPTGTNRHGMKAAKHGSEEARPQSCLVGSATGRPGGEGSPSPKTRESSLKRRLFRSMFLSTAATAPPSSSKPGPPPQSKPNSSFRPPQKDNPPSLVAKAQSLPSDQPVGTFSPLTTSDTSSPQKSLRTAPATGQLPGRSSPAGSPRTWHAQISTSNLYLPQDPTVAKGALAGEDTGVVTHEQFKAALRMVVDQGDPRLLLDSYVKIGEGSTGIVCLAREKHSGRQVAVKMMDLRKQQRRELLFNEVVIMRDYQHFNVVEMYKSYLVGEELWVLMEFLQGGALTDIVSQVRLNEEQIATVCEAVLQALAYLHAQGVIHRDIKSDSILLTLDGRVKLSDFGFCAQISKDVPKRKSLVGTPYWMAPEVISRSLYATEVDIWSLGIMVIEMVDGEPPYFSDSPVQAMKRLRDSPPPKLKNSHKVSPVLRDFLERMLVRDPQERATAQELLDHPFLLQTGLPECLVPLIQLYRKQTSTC
Tyrosine-protein kinase receptor UFO (Homo sapiens), sequence (P30530 whole entry): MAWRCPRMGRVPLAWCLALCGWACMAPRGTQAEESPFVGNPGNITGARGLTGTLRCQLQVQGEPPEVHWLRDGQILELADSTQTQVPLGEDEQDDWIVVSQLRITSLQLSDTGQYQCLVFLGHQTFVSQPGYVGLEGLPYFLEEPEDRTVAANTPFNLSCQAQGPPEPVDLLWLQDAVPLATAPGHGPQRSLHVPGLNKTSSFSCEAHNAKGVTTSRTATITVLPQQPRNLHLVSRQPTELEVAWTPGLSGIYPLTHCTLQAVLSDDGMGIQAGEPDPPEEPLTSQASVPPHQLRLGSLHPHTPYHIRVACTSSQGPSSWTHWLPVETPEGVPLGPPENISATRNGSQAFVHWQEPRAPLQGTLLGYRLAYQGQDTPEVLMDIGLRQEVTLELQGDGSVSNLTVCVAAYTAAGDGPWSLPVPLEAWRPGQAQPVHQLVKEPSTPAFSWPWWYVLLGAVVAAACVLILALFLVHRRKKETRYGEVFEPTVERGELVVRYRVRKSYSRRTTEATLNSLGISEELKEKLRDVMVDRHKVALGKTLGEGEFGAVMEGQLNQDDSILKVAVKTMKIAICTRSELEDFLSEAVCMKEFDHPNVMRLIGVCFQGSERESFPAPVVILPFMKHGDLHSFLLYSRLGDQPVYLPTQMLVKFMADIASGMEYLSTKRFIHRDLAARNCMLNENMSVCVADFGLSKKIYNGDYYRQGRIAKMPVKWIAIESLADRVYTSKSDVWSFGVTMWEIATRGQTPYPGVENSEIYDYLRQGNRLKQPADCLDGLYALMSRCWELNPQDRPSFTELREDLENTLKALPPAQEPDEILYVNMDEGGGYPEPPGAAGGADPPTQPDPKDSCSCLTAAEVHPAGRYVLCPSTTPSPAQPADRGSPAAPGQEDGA

By inhibition is commonly meant the relative decrease from the control value, in per cent. Consider `COc1cccc(-n2ncc3c(N/N=C/c4ccncc4)ncnc32)c1`, for which the inhibition was -8.53% in assay [1]; 77% in assay [2]; 93.9% in assay [3]; 82.9% in assay [4]; 94.9% in assay [5]; 82.3% in assay [6]. The inhibition in assay [7] is 94%; in [8], 87.2%; in assay [9], 95.7%; in assay [10] it was 42.4%; in [11], 85.2%; in [12], 84.5%. The inhibition in [13] came to 94.9%; in assay [14], 69.3%; in assay [15], 89%; in assay [16] it was 3.94%; in [17], 7.96%; in assay [18], 47.8%. In addition, the inhibition is 82.8% in [19] and -5.41% in [20].
In the case of `Nc1nonc1-c1nc2cnccc2n1C1CCCCC1`, the inhibition is -4.16% in assay [1]; -1.63% in [2]; -0.67% in assay [3]; -1.2% in assay [4]; -0.69% in assay [5]; 1.15% in [6]. The inhibition in [7] was 3.69%; in assay [8], -2.14%; in assay [9], 1.64%; in [10], -1.05%; in assay [11], -0.01%; in [12], -0.51%. Further, the inhibition was 2.63% in [13]; -0.08% in [14]; 7.12% in [15]; -2.37% in [16]; 2.16% in assay [17]; 1.35% in assay [18]. Also, the values for the inhibition in assay [19] and in assay [20] were 3.74% and 4.13%, respectively.
For the molecule `NS(=O)(=O)c1ccc(N/C=C2\C(=O)Nc3ccc4ncsc4c32)cc1`, the inhibition was -3.07% in [1]; 3.53% in [2]; 21.2% in assay [3]; 7.89% in assay [4]; 31.5% in [5]; 5.55% in [6]. Further, the inhibition in [7] worked out at 30.6%; in assay [8], 9.38%; in [9], 38.7%; in [10] it was 6.29%; in [11], 41.1%; in assay [12], 5.62%. Further, the inhibition in assay [13] was determined as 32.9%; in assay [14] it was 8.9%; in assay [15], 32.9%; in assay [16] it was 4.55%; in assay [17], 15.1%; in [18], 5.92%. Also, the values for the inhibition in [19] and in assay [20] were 21.8% and -3.83%, respectively.
Take `Fc1ccc(-c2ncn(C3CCNCC3)c2-c2ccnc(Oc3ccccc3)n2)cc1`: the inhibition is -6.64% in [1]; -0.56% in assay [2]; 1.05% in [3]; 2.03% in assay [4]; 1.85% in [5]; -0.31% in assay [6]. For the same molecule, the inhibition in [7] was -0.15%; in assay [8] it was 1.55%; in [9], 2.19%; in assay [10], -0.76%; in assay [11] it was -0.9%; in [12], 1.35%. Moreover, the inhibition was 2.58% in assay [13]; -2.46% in [14]; -4.75% in assay [15]; -2.73% in assay [16]; -0.15% in [17]; -2.93% in [18]. The inhibition is -3.16% in assay [19] and -4.72% in [20].
Turning to `CCn1c(-c2nonc2N)nc2c(C#CCN)ncc(OCCCN)c21`, the inhibition in assay [1] is 2.6%; in [2] it was -4.53%; in assay [3] it was -4.45%; in [4], -4.29%; in assay [5] it was -0.59%; in [6], -1.57%. In addition, the inhibition in assay [7] is 1.28%; in [8] it was -2.52%; in assay [9], 0.94%; in assay [10], -2.53%; in assay [11], 1.94%; in assay [12], -2.47%. In addition, the inhibition in assay [13] was -2.94%; in assay [14], 1.03%; in assay [15] it was 2.03%; in [16] it was -6.6%; in assay [17] it was -0.9%; in assay [18] it was -2.47%. Besides, the inhibition in assay [19] was -0.76%; in [20] it was 7.73%.
For the molecule `NC(=O)c1sc(-n2cnc3cc(C(F)(F)F)ccc32)cc1OCc1ccccc1Br`, the inhibition in [1] is 0.31%; in [2], 2.61%; in [3], 3.23%; in [4], 3.11%; in assay [5] it was 3.6%; in [6], 2.27%. The inhibition in assay [7] came to 2.72%; in assay [8] it was 1.81%; in [9], 2.64%; in assay [10], 1.04%; in [11], 1.66%; in assay [12] it was 4.14%. In addition, the inhibition was 4.68% in assay [13]; 3.16% in assay [14]; 3.85% in [15]; 1.22% in assay [16]; 1.22% in [17]; 2.86% in [18]. Also, the inhibition in assay [19] was 4.58%; in assay [20], -0.22%.
For the molecule `COc1cc2c(cc1Nc1nc(Nc3ccsc3C(N)=O)c3cc[nH]c3n1)N(C(=O)CN(C)C)CCC2`, the inhibition in [1] is 5.48%; in [4], -3.59%; in [5], -0.29%; in assay [6], 1.67%; in assay [7] it was 3.14%; in [8], 1.29%. Moreover, the inhibition is 3.2% in assay [9]; 0.06% in assay [10]; 2.06% in assay [11]; 1.77% in assay [12]; 5.17% in assay [13]; 1.69% in assay [14]. For the same molecule, the inhibition in [15] turned out to be 3.88%; in assay [16], 83.9%; in assay [17], 85.4%; in [18] it was 5.49%; in [19] it was 8.21%; in assay [20], 22.9%.

Values taken from ChEMBL document CHEMBL1961873, “Compounds: GSK PKIS; Assays: Nanosyn kinase panel” (2012).
